Results from PubChem BioAssay (NCI).
Compounds without any hit were thinned out: in the full panel of roughly 83,000, 20% have a hit.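 The test compound was applied at a single concentration to cells in 96-well plates for 48 hours, and percent growth was recorded.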 Values without a mark were called inactive. Calls of active or inactive are those of the source. Rule for the calls: active = growth percent below 10; inactive = the rest.

Tested on: MDA-MB-468 breast
Test: NCI-60 one-dose screen, 48 h (100 = growth as untreated, 0 = no growth, -100 = all killed)
Conditions: 10 µM unless noted

Row | Compound | growth
1 | CSc1cccc(NC(=O)Nc2nc3c(C)cccc3s2)c1 | 84.6%
2 | CCN(CC)CCCC(C)Nc1c2ccc(C)cc2nc2ccc(OC)cc12 (stereo not given) | -65.1% (active)
3 | c1c(-c2cc(C3CC3)[nH]n2)n[nH]c1C1CC1 | 95.4%
4 | COc1ccc(C(O)c2cc3c(N)c(C(=O)Nc4ccc(Br)cc4)sc3nc2C)cc1 (stereo not given) | -0.733% (active)
5 | O=c1ccn(C2OC(CO)C(O)C2F)c(=O)[nH]1 (stereo not given) | 105%
6 | COc1cc2c(c(OC)c1OC)C(=O)CC(c1cccc(C(=O)Nc3ccc(C#N)cc3)c1)O2 (stereo not given) | 58.9%
7 | NC(N)=Nc1ccc(Oc2cccc(Nc3ccc(Cl)c(C(F)(F)F)c3)c2)cn1 | -84.4% (active)
8 | COC(=O)[C@H](Cc1cn(C)cn1)NC(=O)[C@@H](NC(=O)Nc1cc(C(F)(F)F)cc(C(F)(F)F)c1)C(C)C | -60.4% [100 µM] (active)
9 | CCCc1n(Cc2ccc3ccccc3n2)cc[n+]1Cc1ccc2ccccc2c1 | -28.4% (active)
10 | CC(=O)NCC(=O)N1[C@@H]2CC[C@H]1c1ccc(Nc3ncc(C(F)(F)F)c(NC4CCC4)n3)cc12 | 72% [2.5 µM]
11 | COc1ccc(-c2cc(-c3ccccc3)nc(SCCCCCC(=O)NO)n2)cc1 | 64.8%
12 | COc1cc2c(c(OC)c1OC)-c1cc(I)c(O)cc1[C@@H](NC(C)=O)CC2 | -32.9% (active)
13 | O=C(c1cc2ccccc2o1)c1nn(-c2ccccc2)/c(=N/N=Cc2cn(-c3ccccc3)nc2-c2cc3ccccc3oc2=O)s1 | 105%
14 | Nc1ncc(-c2ccc3ncnc(N4CCc5ccc(Cl)cc54)c3c2)cc1C(F)(F)F | -36% (active)
15 | O=C(Nc1ccc(N=Cc2c(O)[nH]c3ccccc23)cc1)Nc1ccc(S(=O)(=O)Nc2ncccn2)cc1 | 116%
16 | COC(=O)CNC(=O)c1ccc(NC(=O)c2[nH]c(C)c(Cl)c2Cl)c(O[C@H]2CCNC2)c1 | 112%
17 | CC(C)c1ccc2occ(C=C3C(=O)NC(=O)NC3=O)c(=O)c2c1 | 96.9%
18 | S=C(Nc1ccc(Cl)cc1)c1ccccn1 | 98.9%
19 | CCOC(=O)C1C(C(=O)OCC)C2C(=O)C3C(C(=O)OCC)C(C(=O)OCC)C3C(=O)C12 (stereo not given) | 98.5%
20 | O=C(O)c1cccc(CN2CCN(c3cc4c(cc3F)c(=O)c(C(=O)O)cn4C3CC3)CC2)c1O | 101%

Row | Compound | growth
21 | CCSc1ncnc2c1ncn2C1OC(CO)C(O)C1O (stereo not given) | 15.8%
22 | C=C1C(=O)O[C@H]2[C@H]1CC/C(COC(=O)n1ccnc1)=C\CC[C@@]1(C)O[C@@H]21 | 79.7%
23 | CCCC(C)c1ccc(OCCCCCCN2CCNCC2)cc1 (stereo not given) | -58.5% (active)
24 | CCCN=C(N)c1ccc(NC(=O)c2ccc(C(=O)Nc3ccc(C(N)=NCCC)cc3)cc2)cc1 | 67.1%
25 | N#Cc1c(NC(=O)NCc2ccccc2)sc2c1CCCC2 | -33.5% (active)
26 | O=C(CCc1nnc2sc(/C=C\c3ccccc3)nn12)c1nc2ccccc2[nH]1 | 76.7%
27 | Oc1ccc(N=Nc2nccs2)c(O)c1 | 48.5%
28 | N#CCNC(=O)c1ccc(-c2ccnc(Nc3ccc(N4CCOCC4)cc3)n2)cc1 | 9.99% (active)
29 | CCCCCCNc1cc(C)nc2ccc(OC)cc12 | -10.9% (active)
30 | FC(F)(F)c1ccc(-c2cnc(-c3nn[nH]n3)nc2NC2CCCCCC2)cc1 | 68.5% [50 µM]
31 | CCO/C=N/C1=C(C#N)C(c2ccc(Cl)cc2)c2sc3c(F)cccc3c2O1 (stereo not given) | 54.3%
32 | CN([N-]C(=O)CC(=O)[N-]N(C)C(=S)c1ccccc1)C(=S)c1ccccc1.[Cu+2] | -58% (active)
33 | COc1cccc(-c2nc3occn3c2-c2ccnc(NCCNS(=O)(=O)c3ccc(C(F)(F)F)cc3)n2)c1 | 77.4%
34 | CN(C)c1ccc(-c2cc(-c3cccc(NS(C)(=O)=O)c3)nc(N)c2C#N)cc1 | -20.1% (active)
35 | CC(=O)N1C/C(=C/c2ccc(Cl)cc2)C(=O)/C(=C/c2ccc(Cl)cc2)C1 | -80% (active)
36 | CCOC(=O)C1CCN(S(=O)(=O)/N=C2/NC(=O)NC2=C(Cl)Cl)CC1 | -22.2% (active)
37 | CN1CCN(c2ccc3nc(-c4[nH]ncc4Nc4ncnc5c4OCCCN5)[nH]c3c2)CC1 | -76.3% (active)
38 | CCCn1cc(/C=N\N=C2\C(=O)Nc3ccc(C)cc32)c2ccccc21 | 25.2%
39 | Cn1c2c(c3ccc(Cl)cc31)-n1cccc1C2=O | 104%
40 | CCOC(=O)[C@]1(Br)CC[C@@]1(Br)C(=O)OCC | 44.9%
